# Assay outcomes as filed in PubChem.
# Hits are enriched below; roughly 0.41% of the tested compounds scored in any of these assays.
# Menin MLL FP TR: menin-MLL binding inhibition, Texas Red mutant peptide; O00255; AID 1768; Menin + Texas Red MLL mutant peptide, fluorescence polarization; hit rate 0.23% among 270,000; Potency, µM (highest dose often 61.6 µM), inactives show top-dose FP activity change, negative = inhibition, actives largely listed as inhibitors; active = well fitted inhibition curve with a large enough effect in the polarisation, with a control signal flat, not every such curve was filed as active; inconclusive = small, poorly fitted or top-dose-only effect, or effect the other way, or a change in a side signal; inactive = no such curve, though single readings can be large or run the other way; the % refers to the polarisation; also: potency is read from the fitted curve at half-maximal effect; % of control where 0% means no effect
# PKM2 act: activators of human pyruvate kinase M2; P14618; purified PKM2, Kinase-Glo ATP luminescence, activation; response scale: 0% is enzyme alone, no compound; Potency, µM (highest dose often 57.5 µM), inactives show at the highest dose activation, usual class: activators; hit rate 0.34% among 260,000; AID 1631; active = well fitted activation curve with a large enough effect; inconclusive = small, poorly fitted or top-dose-only effect; inactive = no such curve, though single readings can be large or run the other way; also: potency is read from the fitted curve at half-maximal effect; % is scaled to controls: 0 for no effect and ±100 for the full control effect; nearly all actives have a fitted effect of over 55% in size
# Target sequence (P14618 whole entry, looked up): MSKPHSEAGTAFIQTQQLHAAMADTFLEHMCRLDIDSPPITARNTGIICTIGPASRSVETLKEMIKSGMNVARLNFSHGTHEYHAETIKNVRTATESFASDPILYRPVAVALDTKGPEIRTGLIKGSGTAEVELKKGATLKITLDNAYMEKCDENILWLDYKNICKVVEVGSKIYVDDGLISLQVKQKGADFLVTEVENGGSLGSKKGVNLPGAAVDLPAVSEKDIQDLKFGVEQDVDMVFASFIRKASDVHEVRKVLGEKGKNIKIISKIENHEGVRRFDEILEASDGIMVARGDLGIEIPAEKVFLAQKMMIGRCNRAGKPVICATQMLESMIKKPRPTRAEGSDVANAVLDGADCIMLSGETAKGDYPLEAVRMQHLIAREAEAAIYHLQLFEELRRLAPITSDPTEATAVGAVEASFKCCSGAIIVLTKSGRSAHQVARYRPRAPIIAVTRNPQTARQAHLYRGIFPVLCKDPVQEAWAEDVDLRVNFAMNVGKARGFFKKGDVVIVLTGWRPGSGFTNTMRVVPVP
#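 hPK-M2, >95% pure; 0.1 mM ADP / 0.5 mM PEP final; imidazole pH7.2 buffer w/ 7 mM MgCl2, 50 mM KCl; 1 h RT; Kinase-Glo lum. Intermediate enzyme activity for dual inhibitor/activator qHTS.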
# MLL CXXC-DNA inh: inhibitors of human MLL CXXC domain-DNA interaction; MLL-CXXC / FITC-HOXA9 DNA fluorescence polarization; Potency, µM (series often up to 115 µM), without a hit: at the top dose activity change, negative = inhibition, most hits filed as inhibitors; hit rate 0.037% among 290,000; AID 2662; active = well fitted inhibition curve with a large enough effect in the polarisation, with a control signal flat, not every such curve was filed as active; inconclusive = small, poorly fitted or top-dose-only effect, or effect the other way, or a change in a side signal; inactive = no such curve, though single readings can be large or run the other way; the % refers to the polarisation; also: potency is read from the fitted curve at half-maximal effect
#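 Purified MLL-CXXC (added from a 7 uM solution) was preincubated 5 min at ambient with pinned compounds in 50 mM Tris-HCl pH 7.5, 50 mM NaCl, 1 mM DTT, 0.05% BSA. Fluorescein-labeled HOX-A9 DNA (50 nM solution) followed, 30 min, then polarization read.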
# Menin MLL FP FL: inhibitors of human menin-MLL interaction, wild-type MLL peptide | Fluorescence polarization, fluorescein-MLL peptide displacement from menin | FP activity change, % at 61.4 µM | 290,000 tested, under 10 active | AID 1766; active = well fitted curve in the direction sought with a large enough effect in the polarisation, not every such curve was filed as active; inconclusive = small, poorly fitted or top-dose-only effect, or effect the other way, or a change in a side signal; inactive = no such curve, though single readings can be large or run the other way; the % refers to the polarisation; also: % of control where 0% means no effect
# An asterisk follows results filed as active; ? = inconclusive; · = not tested or not shown; [ ] = remark or other dose.
SMILES,Menin MLL FP TR,PKM2 act,MLL CXXC-DNA inh,Menin MLL FP FL
COc1ccc(C(C)(C)C)cc1NC(=O)c1[nH]c(C)c(C(C)=O)c1C,5%,18µM*,-13%,-6
O=S(=O)(Nc1ccc(N2CCCCC2)cc1)c1cccc2cccnc12,-5%,13%,9%,-1
Cc1ccc(/C(C#N)=C\c2ccc(N3CCOCC3)o2)cc1,-4%,2.8µM*,?,?
O=S(=O)(c1ccc2c(c1)OCCO2)N1CCN(Cc2ccc3c(c2)OCO3)CC1,7%,3.5µM*,6%,2
NC(CO)(CO)CO,1%,·,-1%,?
C=CCn1c(N)c(C(=O)NCc2ccco2)sc1=S,2%,8.9µM*,4%,0
COc1ccccc1CNC(=O)N1CCN(S(=O)(=O)c2ccc(Cl)cc2)CC1,?,20%,17%,1
Nc1ccc(O)c(C(=O)O)c1,?,·,·,1
COc1ccc(NC(=O)c2[nH]c(C)c(C(C)=O)c2C)cc1Cl,11%,-11%,-4%,4
COCCSc1ccccc1C(=O)Nc1cc(C)on1,-7%,32µM*,2%,1
CC12CCC=CC1C(c1ccc(F)c(/C=C/c3ccccc3)c1)N(Cc1ccccc1)C2=O (stereo unspecified),-12%,·,·,3
COCCn1c(=O)cnc2cnc(N3CCNCC3)nc21,7%,·,·,-2
COc1ncc2nc(C)c(=O)n(-c3ccccc3)c2n1,-2%,·,·,-3
COc1ccccc1COCC(O)CNCCc1ccc(C(F)(F)F)cc1 (stereo unspecified),22µM*,·,13%,-7
CCCCC(=O)N1C/C=C\C(c2ccc(OC)cc2)N(Cc2ccc(F)cc2)C(=O)C1Cc1ccccc1 (stereo unspecified),?,·,·,1
CO[C@@H](CCOCc1ccccc1)C[C@H]1O[C@H](C(=O)OC(C)C)C=C[C@@H]1C,-12%,·,·,1
COc1ccc(-n2c(-c3cccc(C)c3[N+](=O)[O-])n[nH]c2=S)cc1,-17%,11µM*,-3%,3
O=C(c1ccc(S(=O)(=O)c2ccccc2Cl)c([N+](=O)[O-])c1)N1CCN(Cc2ccccc2)CC1,0%,11µM*,-13%,0
C=CC#CC[N+]1(CC#Cc2ccccc2)CCOCC1,25µM*,-12%,51%,-20
O=C1C=CC(=O)N1c1ccc(Sc2ccc([N+](=O)[O-])cc2)cc1,·,32µM*,-6%,0
COc1ccc2c(c1)C(c1ccccc1C)CC(=O)O2 (stereo unspecified),?,·,·,4[94.6 µM]
CC[C@@H](C)[C@H](CNC)NC[C@@H](Cc1cccc2ccccc12)NCCc1cccc(C(F)(F)F)c1,32µM*,-2%,127%,1
Nc1nonc1-c1nc2ccccc2n1CC(=O)N/N=C\c1ccc(-c2ccc(Cl)cc2)o1,10µM*,-8%,49%,11
Cc1cc(C)c2c(=O)n(CC(=O)N3CCC(Cc4ccccc4)CC3)sc2n1,-5%,1.6µM*,12%,2
CCc1nc(SCC(=O)Nc2ccc(OC)cc2[N+](=O)[O-])n[nH]1,·,25µM*,-6%,0
SMILES,Menin MLL FP TR,PKM2 act,MLL CXXC-DNA inh,Menin MLL FP FL
CN(N=O)C(=O)N[C@H]1C(O)OC(CO)[C@@H](O)[C@H]1O (stereo partly specified),24%[24.8 µM],·,·,10
CC(=O)Nc1nc(-c2cccc3ccccc23)cs1,8%,3%,-4%,2
O=S(=O)(NCCNc1nccc(C(F)(F)F)n1)c1ccccc1,·,18µM*,-15%,2
O=C(OCc1ccc2c(c1)OCO2)c1cccc(S(=O)(=O)N2CCCCC2)c1,-5%,2%,-4%,-2
COc1ccc2c(c1)C(=O)[C@H](OC(=O)NS(=O)(=O)c1ccc(C)cc1)[C@@H](c1ccc(OC)c(Br)c1)O2,11%,·,·,7
O=S(=O)(c1ccc2ccccc2c1)N1CCCCCC1,-17%,10%,-3%,6
CC(=O)c1sc(NC(=O)c2ccc(Cn3cc(Br)cn3)o2)nc1C,11%,11µM*,-1%,3
CCCCCCCCCCCCCCOS(=O)(=O)O,-9%,·,·,1
O=C(Oc1ccc(OC(=O)c2ccco2)c(S(=O)(=O)c2ccc(Br)cc2)c1)c1ccco1,10µM*,4.5µM*,118%,-1
Cc1c(Cc2ccccc2)c(=O)oc2c(O)c(O)ccc12,0%,20µM*,-18%,-1
CCOC(=O)c1c(-c2ccc(C)o2)csc1NC(=O)CN1CCOCC1,0%,?,-3%,2
Cc1nc2ccc(S(=O)(=O)Nc3ccccc3C)cc2s1,-5%,16µM*,-5%,1
COc1ccc(-c2cc(=O)c3cc(F)ccc3[nH]2)cc1,?,0%,-3%,?
CN(C)c1ncc2nc(-c3cccs3)c(=O)n(C3CC3)c2n1,3%,·,·,?
COCC(=O)N1CCC[C@@]2(CCN(c3ccccn3)C2)C1,22%,·,·,-3
CCS(=O)(=O)N1CCN(S(=O)(=O)c2ccc3c(c2)OCCO3)CC1,-17%,3.5µM*,19%,3
O=C(c1cnccn1)N1CCC2(CC1)CN(c1ncccn1)C2,-5%,·,·,-3
O=C(Nc1nc(-c2ccc(S(=O)(=O)N3CCCCCC3)cc2)cs1)c1cccs1,22µM*,-4%,25%,4
O=c1ccsn1Cc1ccccc1,0%,5µM*,13%,3
Cc1c(F)cccc1NS(=O)(=O)c1ccc(OCCNS(C)(=O)=O)cc1,11%,6.3µM*,3%,1
COc1cccc(Nc2ncc3nc(CCc4ccccc4)c(=O)n(C)c3n2)c1,11%,·,·,?
O=C(Nc1ccc(Cl)c(Cl)c1)Nc1nnc(CC2=CCCCC2)s1,25µM*,-3%,-1%,1
O=C(Nc1nc(-c2ccccc2)cs1)C1c2ccccc2Oc2ccccc21,18µM*,0%,11%,3
O=S1(=O)C2CC3OC2(CC3c2ccc(F)cc2)CN1Cc1ccc(Cl)cc1 (stereo unspecified),30%,·,·,4
COc1ccc(-c2cc(=O)c3ccc(F)cc3[nH]2)cc1,50µM*,·,·,-5[94.6 µM]
COC(=O)[C@H](COC(C)(C)C)NC(=O)O[C@H]1C(=O)c2cc(OC)ccc2O[C@@H]1c1ccc(OC)c(Br)c1,-9%,·,·,-3
